Our source for the residual activity values is ChEMBL document CHEMBL2218924, “A broad activity screen in support of a chemogenomic map for kinase signalling research and drug discovery” (Biochem J, 2013).

Experiment [1] concerns the target Serine/threonine-protein kinase SIK1 (Homo sapiens) (UniProt P57059). The conditions noted are these: at 10 µM.
Experiment [2] deals with SRSF protein kinase 1 (Homo sapiens) (UniProt Q96SB4). Particulars: at 1 µM.
For experiment [3] the target is unchanged. The conditions noted are these: at 10 µM.
Experiment [4] has as its target SRSF protein kinase 2 (Homo sapiens) (UniProt P78362). Particulars: at 1 µM.
For experiment [5] the target is unchanged. Particulars: at 10 µM.
In experiment [6] the target is Serine/threonine-protein kinase 33 (Homo sapiens) (UniProt Q9BYT3). Particulars: at 1 µM.
Experiment [7] has the same target. Particulars: at 10 µM.
The target in experiment [8] is Serine/threonine-protein kinase PLK2 (Homo sapiens) (UniProt Q9NYY3). The conditions noted are these: at 1 µM.
For experiment [9] the target is unchanged. The conditions noted are these: at 10 µM.
Experiment [10] addresses Tyrosine-protein kinase SYK (Homo sapiens) (UniProt P43405). Particulars: at 10 µM.
Experiment [11] concerns the target T1, Mitogen-activated protein kinase kinase kinase 7 (Homo sapiens) (UniProt O43318).
T1 sequence (whole entry): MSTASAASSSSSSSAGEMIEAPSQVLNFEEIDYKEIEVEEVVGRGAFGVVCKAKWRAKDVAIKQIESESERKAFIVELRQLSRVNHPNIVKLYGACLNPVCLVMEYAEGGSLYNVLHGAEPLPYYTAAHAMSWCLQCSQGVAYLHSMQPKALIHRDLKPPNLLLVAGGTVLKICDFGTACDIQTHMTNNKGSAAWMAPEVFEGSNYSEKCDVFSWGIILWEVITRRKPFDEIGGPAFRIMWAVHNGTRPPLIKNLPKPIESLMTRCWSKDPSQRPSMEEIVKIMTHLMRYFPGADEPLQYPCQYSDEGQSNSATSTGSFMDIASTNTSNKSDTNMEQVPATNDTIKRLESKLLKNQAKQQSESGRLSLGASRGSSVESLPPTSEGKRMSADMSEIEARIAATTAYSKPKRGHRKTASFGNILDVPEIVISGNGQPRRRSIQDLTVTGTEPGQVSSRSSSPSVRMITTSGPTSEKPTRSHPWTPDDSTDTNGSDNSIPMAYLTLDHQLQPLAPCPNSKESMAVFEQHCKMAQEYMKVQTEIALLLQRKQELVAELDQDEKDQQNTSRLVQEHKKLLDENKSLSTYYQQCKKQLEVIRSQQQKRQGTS
The conditions noted are these: at 1 µM.

Experiment [12] has as its target T1, Mitogen-activated protein kinase kinase kinase 7 (Homo sapiens). Particulars: at 10 µM.
The target in experiment [13] is T2, Serine/threonine-protein kinase TAO1 (Homo sapiens) (UniProt Q7L7X3).
T2 sequence (whole entry): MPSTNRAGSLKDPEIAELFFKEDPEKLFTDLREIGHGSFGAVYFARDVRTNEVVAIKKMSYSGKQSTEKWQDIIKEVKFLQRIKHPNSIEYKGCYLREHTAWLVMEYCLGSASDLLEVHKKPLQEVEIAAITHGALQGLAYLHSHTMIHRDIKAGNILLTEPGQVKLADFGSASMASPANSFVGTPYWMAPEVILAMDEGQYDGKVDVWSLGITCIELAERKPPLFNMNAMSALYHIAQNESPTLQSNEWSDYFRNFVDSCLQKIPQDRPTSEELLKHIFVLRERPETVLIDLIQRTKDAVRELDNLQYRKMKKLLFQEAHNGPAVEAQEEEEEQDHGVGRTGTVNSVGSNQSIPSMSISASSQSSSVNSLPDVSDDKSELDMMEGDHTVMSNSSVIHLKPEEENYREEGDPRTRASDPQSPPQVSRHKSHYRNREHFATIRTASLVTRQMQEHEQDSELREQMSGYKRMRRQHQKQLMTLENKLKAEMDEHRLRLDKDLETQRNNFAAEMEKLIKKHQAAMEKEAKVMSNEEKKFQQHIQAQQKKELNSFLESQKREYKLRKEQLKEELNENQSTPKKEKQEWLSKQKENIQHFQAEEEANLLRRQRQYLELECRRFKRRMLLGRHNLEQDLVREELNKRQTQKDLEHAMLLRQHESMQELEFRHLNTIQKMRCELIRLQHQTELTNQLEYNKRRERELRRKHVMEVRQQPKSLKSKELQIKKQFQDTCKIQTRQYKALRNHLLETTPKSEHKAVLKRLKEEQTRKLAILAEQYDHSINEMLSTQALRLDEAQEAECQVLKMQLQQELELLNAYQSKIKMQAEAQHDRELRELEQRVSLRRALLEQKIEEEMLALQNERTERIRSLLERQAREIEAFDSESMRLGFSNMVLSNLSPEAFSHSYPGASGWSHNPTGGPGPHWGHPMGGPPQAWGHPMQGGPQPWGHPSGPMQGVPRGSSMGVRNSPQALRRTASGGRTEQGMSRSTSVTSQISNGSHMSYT
Particulars: at 1 µM.

Experiment [14] concerns the target T2, Serine/threonine-protein kinase TAO1 (Homo sapiens). Particulars: at 10 µM.
The target of experiment [15] is T3, Serine/threonine-protein kinase TAO2 (Homo sapiens) (UniProt Q9UL54).
T3 sequence (whole entry): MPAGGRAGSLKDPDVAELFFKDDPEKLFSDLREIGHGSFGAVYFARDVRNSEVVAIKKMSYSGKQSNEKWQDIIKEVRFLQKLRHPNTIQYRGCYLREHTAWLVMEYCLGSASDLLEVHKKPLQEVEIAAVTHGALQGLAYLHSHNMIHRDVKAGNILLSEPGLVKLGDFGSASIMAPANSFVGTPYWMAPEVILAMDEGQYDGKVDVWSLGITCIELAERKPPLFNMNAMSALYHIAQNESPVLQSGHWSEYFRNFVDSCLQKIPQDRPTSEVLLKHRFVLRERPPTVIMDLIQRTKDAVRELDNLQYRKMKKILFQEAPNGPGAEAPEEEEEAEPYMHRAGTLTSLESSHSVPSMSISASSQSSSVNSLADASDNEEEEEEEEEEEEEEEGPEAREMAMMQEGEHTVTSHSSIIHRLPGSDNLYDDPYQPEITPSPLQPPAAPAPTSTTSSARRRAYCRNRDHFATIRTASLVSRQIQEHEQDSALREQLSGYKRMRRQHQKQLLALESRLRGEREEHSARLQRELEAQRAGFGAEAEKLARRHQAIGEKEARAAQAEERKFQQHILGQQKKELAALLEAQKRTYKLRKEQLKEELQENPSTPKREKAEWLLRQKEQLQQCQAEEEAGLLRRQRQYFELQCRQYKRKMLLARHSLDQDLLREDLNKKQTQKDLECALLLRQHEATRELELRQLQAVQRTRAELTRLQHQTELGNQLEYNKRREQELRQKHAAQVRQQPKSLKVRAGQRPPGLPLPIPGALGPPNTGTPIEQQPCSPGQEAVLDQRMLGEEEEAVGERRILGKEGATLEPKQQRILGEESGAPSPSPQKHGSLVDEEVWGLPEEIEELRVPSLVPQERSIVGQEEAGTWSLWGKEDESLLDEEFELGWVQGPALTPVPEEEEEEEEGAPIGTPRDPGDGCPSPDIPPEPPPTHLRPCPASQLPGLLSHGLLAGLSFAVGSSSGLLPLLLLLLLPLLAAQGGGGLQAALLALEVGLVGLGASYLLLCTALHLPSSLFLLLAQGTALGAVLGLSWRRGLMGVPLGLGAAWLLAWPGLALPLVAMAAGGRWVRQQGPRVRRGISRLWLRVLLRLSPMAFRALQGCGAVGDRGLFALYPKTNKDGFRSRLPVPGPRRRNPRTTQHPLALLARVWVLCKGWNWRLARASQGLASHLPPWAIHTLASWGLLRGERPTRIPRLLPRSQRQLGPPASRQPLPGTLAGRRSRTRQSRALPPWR
Particulars: at 10 µM.

Experiment [16] has as its target T4, Serine/threonine-protein kinase TAO3 (Homo sapiens) (UniProt Q9H2K8).
T4 sequence (whole entry): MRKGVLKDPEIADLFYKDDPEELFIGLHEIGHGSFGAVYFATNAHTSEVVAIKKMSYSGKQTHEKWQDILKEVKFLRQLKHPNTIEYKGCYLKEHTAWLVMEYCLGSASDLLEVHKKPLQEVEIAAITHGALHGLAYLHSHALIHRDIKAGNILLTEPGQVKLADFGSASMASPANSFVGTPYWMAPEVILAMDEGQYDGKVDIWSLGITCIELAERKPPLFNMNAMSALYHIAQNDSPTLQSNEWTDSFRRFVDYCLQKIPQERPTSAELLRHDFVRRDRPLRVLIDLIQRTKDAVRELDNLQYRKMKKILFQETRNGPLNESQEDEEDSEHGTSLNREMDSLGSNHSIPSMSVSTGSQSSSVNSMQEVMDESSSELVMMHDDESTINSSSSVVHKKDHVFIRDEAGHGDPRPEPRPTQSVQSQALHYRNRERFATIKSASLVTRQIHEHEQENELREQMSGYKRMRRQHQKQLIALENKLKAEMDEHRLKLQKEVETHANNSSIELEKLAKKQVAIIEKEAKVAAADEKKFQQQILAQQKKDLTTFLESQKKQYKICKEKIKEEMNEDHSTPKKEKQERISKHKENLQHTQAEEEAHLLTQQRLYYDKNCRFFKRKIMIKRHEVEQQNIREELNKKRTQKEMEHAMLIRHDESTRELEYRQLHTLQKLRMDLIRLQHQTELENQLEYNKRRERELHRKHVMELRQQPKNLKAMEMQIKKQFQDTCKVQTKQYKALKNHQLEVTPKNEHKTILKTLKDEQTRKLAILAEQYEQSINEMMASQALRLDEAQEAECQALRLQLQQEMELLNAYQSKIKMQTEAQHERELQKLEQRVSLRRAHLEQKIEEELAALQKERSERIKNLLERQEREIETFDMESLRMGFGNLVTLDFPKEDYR
Particulars: at 1 µM.

The target in experiment [17] is T4, Serine/threonine-protein kinase TAO3 (Homo sapiens). Particulars: at 10 µM.
Experiment [18] addresses T5, Serine/threonine-protein kinase TBK1 (Homo sapiens) (UniProt Q9UHD2).
T5 sequence (whole entry): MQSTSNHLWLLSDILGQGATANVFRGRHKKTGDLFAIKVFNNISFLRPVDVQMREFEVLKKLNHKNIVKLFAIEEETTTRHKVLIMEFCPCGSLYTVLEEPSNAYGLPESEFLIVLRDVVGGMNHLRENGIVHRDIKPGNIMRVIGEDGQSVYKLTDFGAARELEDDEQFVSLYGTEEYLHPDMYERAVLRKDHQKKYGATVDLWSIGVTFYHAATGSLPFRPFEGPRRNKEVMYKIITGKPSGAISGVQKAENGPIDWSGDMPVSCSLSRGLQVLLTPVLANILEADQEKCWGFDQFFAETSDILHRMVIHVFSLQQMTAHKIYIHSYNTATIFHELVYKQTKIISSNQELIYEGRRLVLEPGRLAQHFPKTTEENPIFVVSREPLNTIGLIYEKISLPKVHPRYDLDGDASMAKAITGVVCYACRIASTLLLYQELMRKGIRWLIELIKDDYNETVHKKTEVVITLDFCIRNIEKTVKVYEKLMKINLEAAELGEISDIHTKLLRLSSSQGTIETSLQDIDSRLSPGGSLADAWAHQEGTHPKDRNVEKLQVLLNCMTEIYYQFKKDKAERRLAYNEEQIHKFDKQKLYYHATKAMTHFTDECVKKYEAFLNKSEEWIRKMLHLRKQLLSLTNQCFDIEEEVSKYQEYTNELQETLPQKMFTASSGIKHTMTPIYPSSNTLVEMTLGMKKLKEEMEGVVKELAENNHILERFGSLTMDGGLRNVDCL
The conditions noted are these: at 1 µM.

Experiment [19] concerns the target Tyrosine-protein kinase SYK (Homo sapiens) (UniProt P43405). Particulars: at 1 µM.
Experiment [20] concerns the target T3, Serine/threonine-protein kinase TAO2 (Homo sapiens). Particulars: at 1 µM.

Serine/threonine-protein kinase PLK2 (Homo sapiens), sequence (Q9NYY3 whole entry, looked up): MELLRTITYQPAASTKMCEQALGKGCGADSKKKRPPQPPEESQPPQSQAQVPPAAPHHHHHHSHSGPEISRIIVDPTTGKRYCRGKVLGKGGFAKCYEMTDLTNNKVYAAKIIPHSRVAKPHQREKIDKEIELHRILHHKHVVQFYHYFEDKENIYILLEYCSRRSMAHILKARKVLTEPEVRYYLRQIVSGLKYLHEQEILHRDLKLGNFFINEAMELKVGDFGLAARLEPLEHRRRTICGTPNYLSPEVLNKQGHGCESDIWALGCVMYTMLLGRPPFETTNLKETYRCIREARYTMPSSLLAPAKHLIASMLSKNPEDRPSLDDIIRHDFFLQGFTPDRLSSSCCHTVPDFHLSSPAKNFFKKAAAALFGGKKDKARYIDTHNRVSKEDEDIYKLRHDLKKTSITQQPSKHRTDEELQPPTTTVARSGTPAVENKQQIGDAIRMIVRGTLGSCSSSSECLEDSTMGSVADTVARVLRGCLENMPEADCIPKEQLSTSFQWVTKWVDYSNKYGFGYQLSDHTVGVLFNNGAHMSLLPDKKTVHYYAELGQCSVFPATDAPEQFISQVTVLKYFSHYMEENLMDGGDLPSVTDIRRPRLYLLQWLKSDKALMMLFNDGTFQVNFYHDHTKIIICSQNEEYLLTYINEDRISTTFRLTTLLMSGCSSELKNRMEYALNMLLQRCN
SRSF protein kinase 2 (Homo sapiens), sequence (P78362 whole entry, looked up): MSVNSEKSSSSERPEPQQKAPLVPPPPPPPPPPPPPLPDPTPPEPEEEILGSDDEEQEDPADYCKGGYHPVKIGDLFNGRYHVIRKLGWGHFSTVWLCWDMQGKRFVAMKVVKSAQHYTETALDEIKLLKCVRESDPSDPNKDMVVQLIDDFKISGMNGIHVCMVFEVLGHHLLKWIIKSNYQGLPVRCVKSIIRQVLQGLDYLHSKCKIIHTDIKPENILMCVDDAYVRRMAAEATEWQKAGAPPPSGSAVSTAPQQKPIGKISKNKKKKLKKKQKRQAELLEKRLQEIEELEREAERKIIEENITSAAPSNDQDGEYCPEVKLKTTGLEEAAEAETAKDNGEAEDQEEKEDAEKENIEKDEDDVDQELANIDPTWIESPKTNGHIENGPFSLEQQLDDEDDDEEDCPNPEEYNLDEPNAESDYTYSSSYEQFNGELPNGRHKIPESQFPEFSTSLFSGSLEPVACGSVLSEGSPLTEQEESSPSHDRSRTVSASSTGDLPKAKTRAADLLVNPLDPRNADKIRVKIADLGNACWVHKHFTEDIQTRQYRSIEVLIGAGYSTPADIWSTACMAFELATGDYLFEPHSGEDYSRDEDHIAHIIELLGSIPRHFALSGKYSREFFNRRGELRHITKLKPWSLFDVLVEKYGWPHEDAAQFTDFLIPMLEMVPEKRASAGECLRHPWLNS
Serine/threonine-protein kinase 33 (Homo sapiens), sequence (Q9BYT3 whole entry, looked up): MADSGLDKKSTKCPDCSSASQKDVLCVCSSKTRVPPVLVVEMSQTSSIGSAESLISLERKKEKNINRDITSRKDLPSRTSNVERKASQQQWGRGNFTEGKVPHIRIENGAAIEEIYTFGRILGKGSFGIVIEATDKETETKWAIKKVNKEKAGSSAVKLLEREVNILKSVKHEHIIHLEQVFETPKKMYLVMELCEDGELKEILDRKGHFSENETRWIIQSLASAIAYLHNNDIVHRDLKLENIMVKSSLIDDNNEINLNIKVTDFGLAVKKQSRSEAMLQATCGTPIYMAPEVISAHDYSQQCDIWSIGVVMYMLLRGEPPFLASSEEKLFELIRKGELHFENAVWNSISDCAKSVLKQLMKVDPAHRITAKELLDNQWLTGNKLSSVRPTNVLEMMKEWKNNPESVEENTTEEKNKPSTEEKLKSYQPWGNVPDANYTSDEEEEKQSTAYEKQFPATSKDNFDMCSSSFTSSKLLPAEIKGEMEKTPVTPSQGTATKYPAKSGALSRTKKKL
SRSF protein kinase 1 (Homo sapiens), sequence (Q96SB4 whole entry): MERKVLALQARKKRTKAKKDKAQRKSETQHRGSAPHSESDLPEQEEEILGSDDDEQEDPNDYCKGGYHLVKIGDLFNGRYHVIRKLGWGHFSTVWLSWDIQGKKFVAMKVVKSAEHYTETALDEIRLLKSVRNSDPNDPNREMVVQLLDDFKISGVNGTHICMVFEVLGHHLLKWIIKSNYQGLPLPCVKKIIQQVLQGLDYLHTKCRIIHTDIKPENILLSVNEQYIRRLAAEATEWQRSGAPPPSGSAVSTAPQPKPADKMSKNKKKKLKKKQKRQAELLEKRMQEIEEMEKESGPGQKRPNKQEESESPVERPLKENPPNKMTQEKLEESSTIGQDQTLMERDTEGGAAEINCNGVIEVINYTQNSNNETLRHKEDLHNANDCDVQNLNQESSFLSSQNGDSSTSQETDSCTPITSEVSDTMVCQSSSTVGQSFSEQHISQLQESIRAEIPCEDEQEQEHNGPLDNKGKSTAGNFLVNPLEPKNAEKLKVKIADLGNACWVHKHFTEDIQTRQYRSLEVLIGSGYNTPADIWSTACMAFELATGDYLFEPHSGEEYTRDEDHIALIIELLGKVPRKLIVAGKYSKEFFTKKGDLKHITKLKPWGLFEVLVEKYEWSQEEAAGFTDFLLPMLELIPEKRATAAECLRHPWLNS
Serine/threonine-protein kinase SIK1 (Homo sapiens), sequence (P57059 whole entry): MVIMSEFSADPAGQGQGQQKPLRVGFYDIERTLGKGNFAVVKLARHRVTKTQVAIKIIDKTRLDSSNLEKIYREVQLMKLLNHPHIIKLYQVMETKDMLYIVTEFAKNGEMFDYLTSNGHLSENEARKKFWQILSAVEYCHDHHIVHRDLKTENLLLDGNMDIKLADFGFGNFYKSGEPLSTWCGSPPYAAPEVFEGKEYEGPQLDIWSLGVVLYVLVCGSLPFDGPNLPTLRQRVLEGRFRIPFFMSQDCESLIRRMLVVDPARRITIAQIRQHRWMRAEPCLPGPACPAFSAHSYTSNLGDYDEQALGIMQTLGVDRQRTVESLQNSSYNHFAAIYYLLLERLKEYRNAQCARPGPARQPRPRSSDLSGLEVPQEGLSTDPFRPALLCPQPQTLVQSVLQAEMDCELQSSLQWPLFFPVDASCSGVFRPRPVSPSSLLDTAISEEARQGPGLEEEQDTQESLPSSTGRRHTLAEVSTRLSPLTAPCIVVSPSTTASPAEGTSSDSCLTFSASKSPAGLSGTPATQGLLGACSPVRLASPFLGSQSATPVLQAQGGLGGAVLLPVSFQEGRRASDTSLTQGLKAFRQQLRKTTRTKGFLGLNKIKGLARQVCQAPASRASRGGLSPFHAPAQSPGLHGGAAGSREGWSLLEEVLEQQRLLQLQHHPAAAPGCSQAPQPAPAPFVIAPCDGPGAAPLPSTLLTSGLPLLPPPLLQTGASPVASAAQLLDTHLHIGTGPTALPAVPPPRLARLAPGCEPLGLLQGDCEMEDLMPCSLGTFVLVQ

On to `c1ccc2c(-c3ccncc3)c[nH]c2c1`, for which the residual activity in experiment [1] is 85%; in experiment [2], 108%; in experiment [3], 108%; in [4], 89%; in [5], 97%; in experiment [6], 98%. Also, the residual activity in experiment [7] came to 93%; in [8] it was 107%; in [9], 94%; in [10], 92%; in experiment [11], 85%; in experiment [12], 85%. The residual activity stood at 100% in experiment [13]; 66% in [14]; 85% in experiment [15]; 98% in experiment [16]; 72% in [17]; 65% in [18].
For the compound `Cn1nc2c3c(cccc31)C(=O)c1ccccc1-2`, the residual activity in [1] was determined as 64%; in experiment [2], 101%; in experiment [3] it was 89%; in experiment [4], 100%; in [5] it was 71%; in experiment [6], 87%. The residual activity in [7] stood at 74%; in [8] it was 100%; in experiment [9] it was 89%; in [19], 96%; in experiment [10], 100%; in [11], 87%. For the same compound, the residual activity in experiment [12] came out at 46%; in [13], 94%; in experiment [14], 88%; in experiment [15] it was 95%; in [16] it was 91%; in [17] it was 90%. In experiment [18], the residual activity came to 67%.
Turning to `CC(C)n1cnc2c(NCc3ccccc3)nc(NCCCO)nc21`, the residual activity worked out at 100% in [1]; 78% in experiment [2]; 37% in experiment [3]; 93% in [4]; 37% in experiment [5]; 93% in [6]. For the same compound, the residual activity in [7] amounted to 71%; in experiment [8], 94%; in [9], 88%; in [19], 103%; in experiment [10], 105%; in [11], 96%. Also, the residual activity in experiment [12] worked out at 92%; in experiment [13], 87%; in experiment [14] it was 81%; in [20], 100%; in [15], 101%; in experiment [16], 97%. The residual activity in [17] was found to be 88%; in [18], 79%.
For `c1ccc(-c2n[nH]cc2-c2ccnc3ccccc23)nc1`, the residual activity in [1] was 104%; in experiment [2], 106%; in experiment [3] it was 108%; in experiment [5], 87%; in [6], 97%; in [7], 94%. Moreover, the residual activity in [8] worked out at 102%; in experiment [9], 96%; in experiment [11], 91%; in experiment [12], 71%; in [13] it was 107%; in experiment [14] it was 95%. The residual activity was found to be 103% in experiment [20]; 86% in [15]; 91% in [16]; 84% in experiment [17]; 71% in experiment [18].
